# From PubChem BioAssay AID1852 (Sanford-Burnham Center for Chemical Genomics, 2009)
# The whole screen tested about 2,500 compounds, of which about 1,100 (44%) were called active. The set was probably picked from earlier hits. The list shows a part of the results. Values without a mark were called inactive.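 Rule for the calls: active = inhibition above 50% at 4 µM in the single-point screen; inactive = inhibition of 50% or less.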
# Assay: TNF-a-driven NF-kB reporter inhibitors, primary screen, selectivity assay for NOD1/NOD2 signaling inhibitor project, cell-based, HEK293T NF-kB-Luc, luminescence (AID 1852)
# Details: TNF-a induced, 14 h, at 4 µM, active compounds read high
row,SMILES,inhibition
1,CC1Sc2ccc(S(=O)(=O)N3CCC(C(=O)Nc4ccc(Cl)cc4)CC3)cc2NC1=O (configuration not stated),44%
2,O=C(Cn1ncc(Cl)c(Cl)c1=O)c1ccc(Cl)cc1,75.4% (active)
3,CC(=O)Nc1ccccc1OCC(=O)c1cc(C)n(Cc2cccs2)c1C,28.3%
4,CN1/C(=C/c2cc[n+](C)c3ccccc23)C=Cc2ccccc21,47.9%
5,CC(C)(C)C1CCC2(CC1)C(C#N)=C(SCC(=O)Nc1ccccc1)NC(=O)C2C#N (configuration not stated),79% (active)
6,Cc1c(OCC(=O)N2CCN(c3ccccc3)CC2)ccc2c3c(c(=O)oc12)CCCC3,14.2%
7,CCOC(=O)c1c(-c2ccccc2)oc2cc(Br)c(O)c(C=O)c12,50%
8,S=c1[nH]nc(-c2cc(-c3ccccc3)n[nH]2)n1/N=C/C(Br)=C/c1ccccc1,105% (active)
9,Brc1ccc2ncnc(Nc3ccc(N4CCOCC4)cc3)c2c1,83.9% (active)
10,O=c1oc2ccccc2c(Nc2ccc(F)cc2)c1[N+](=O)[O-],-32.2%
11,COc1ccccc1NC(=O)c1cc2cc(Br)ccc2cc1O,82.6% (active)
12,CCn1c(=O)cc(SCC(=O)Nc2ccc(C)cn2)c2ccccc21,35.4%
13,Cc1cccnc1Nc1nc(-c2ccccn2)cs1,104% (active)
14,CC(/C=C/c1ccccc1)=N/NC(=O)c1cccc(Br)c1,13.3%
15,O=C(CCl)Nc1ccccc1Sc1ccc(Cl)cc1,33.5%
16,COc1ccc(CCNc2oc(COc3ccc(Br)cc3)nc2C#N)cc1OC,24.5%
17,Cc1oc2c(F)c(F)c(F)c(F)c2c1S(=O)(=O)Nc1cccc(C(F)(F)F)c1,87.4% (active)
18,CCOC(=O)c1cc(C(=O)Nc2ccc(S(=O)(=O)Nc3ccc(OC)cc3)cc2)nn1C,18.6%
19,COc1ccc(CN(C)Cc2nc(Cc3cccc(F)c3)no2)c2cccnc12,48.3%
20,c1ccc(CN2CCN(c3ncnc4c3[nH]c3ccccc34)CC2)cc1,73.4% (active)
21,CCOc1ccccc1NC(=O)CSc1nnc(Cc2cccn2C)n1-c1ccc(F)cc1,56.8% (active)
22,COc1ccc(-c2cc3nc(CCl)[nH]c(=O)c3s2)cc1,25.2%
23,O=C1CCN(CCc2ccccc2)CCN1CCOc1ccccc1,-6.2%

row,SMILES,inhibition
1,COc1cccc(-c2coc3c(C)c4oc(=O)c(CCC(=O)O)c(C)c4cc23)c1,69.3% (active)
2,O=C(Nc1ccccc1C(=O)O)c1cc(S(=O)(=O)Nc2cccc(F)c2)ccc1Cl,58.9% (active)
3,COc1cc(NC(=O)c2cccs2)c(C(=O)OCC(=O)c2cc(C)n(-c3ccccc3)c2C)cc1OC,41.1%
4,COc1ccc(C(=O)NC2CCCc3c2cnn3-c2ccccc2F)cc1OC (configuration not stated),33.4%
5,CC[n+]1c(C=C2C=C(C)OC(C)=C2)sc2ccccc21,57.8% (active)
6,COc1ccc(-n2cc(-c3ccccc3)c3c(N4CCOCC4)ncnc32)cc1,12.7%
7,O=c1cc(-c2ccccc2Cl)oc2c(NS(=O)(=O)c3cc(Cl)cc(Cl)c3O)ccc(O)c12,82.6% (active)
8,O=[N+]([O-])c1ccc(Sc2nccn2Cc2ccccc2)c([N+](=O)[O-])c1,-0.6%
9,Cc1ncoc1C(=O)NC1CCCc2c1cnn2-c1ccc(C(C)(C)C)cc1 (configuration not stated),74.7% (active)
10,Oc1ccc(N=Nc2ccccc2C(F)(F)F)c2cccnc12,20.4%
11,Cc1ccccc1NC(=O)/C=C/c1ccc([N+](=O)[O-])s1,104% (active)
12,Cc1cc(N/N=C/c2ccccc2[N+](=O)[O-])nc(-n2nc(C)cc2C)n1,1.1%
13,OCCCNc1cc(-c2ccnc(Nc3cccc(Cl)c3)n2)ccn1,96.3% (active)
14,Cc1ccc(C)c(N2CCN(C(=O)CCCCCn3c(=S)[nH]c4ccc(N5CCOCC5)cc4c3=O)CC2)c1,96.5% (active)
15,Cc1ccc(C)c(N2CCN(C(=O)C34CC5CC(C3)CC(n3nnc(C)n3)(C5)C4)CC2)c1,25.2%
16,Cc1cc(C(=O)CCl)c(C)n1CCc1ccc(Cl)cc1,21.1%
17,CCOc1cc(/C=C(/C#N)c2ccc(Cl)cc2)cc(Cl)c1OCC(=O)O,90.7% (active)
18,Nc1ncnc(Sc2ccc(Cl)cc2)c1[N+](=O)[O-],1%
19,O=C(Nc1cccc(-c2ccc(N3CCCCC3)nn2)c1)C(F)(F)F,-90.7%
20,Cc1c(CCC(=O)O)c(=O)oc2cc3oc4c(c3cc12)CCCC4,48.7%
21,CCC(=O)Nc1cccc(C(=O)/C=C/c2cc(Br)ccc2OC)c1,77.3% (active)
22,CCC(NC(=O)c1ccc2nc(Cc3ccc(OC)cc3)oc2c1)c1ccncc1 (configuration not stated),34%
23,O=C(COc1ccc(Cl)cc1Cl)Nc1ccc(C(=O)Nc2ccccc2C(=O)O)cc1,53.4% (active)

row,SMILES,inhibition
1,c1ccc(-c2csc3ncnc(NCc4ccccn4)c23)cc1,13.4%
2,O=C(NCCc1ccccc1)c1ccc2c(c1)OCO2,-77.5%
3,O=C(NNC(=O)c1cc(-c2ccccc2)nn1-c1ccccc1)c1ccccc1,11.9%
4,COc1ccc(OC)c(CCNC(=O)C(C)n2nc(C)c3c(C)n(-c4ccc(C)cc4)nc3c2=O)c1 (configuration not stated),49.3%
5,O=C(CCl)Nc1ccccc1C(=O)Nc1ccc2c(c1)OCO2,10.4%
6,C/C(Cn1nnc([N+](=O)[O-])n1)=N\NC(=O)c1ccc(Cl)c(Cl)c1,31.3%
7,CCSc1nsc(NC(=O)Nc2cccc(C(C)=O)c2)n1,30.4%
8,CCOc1ccccc1NC(=O)CSc1nc2nc(-c3cccs3)cc(C(F)(F)F)c2c(=O)[nH]1,74.5% (active)
9,Cc1ccccc1CN1CCc2c(OCC(=O)N3CCCc4ccccc43)cccc2C1=O,48.2%
10,O=[N+]([O-])c1ccc(NC(=S)NCCc2ccc(F)cc2)cc1,18.3%
11,Cc1ccc(C(C)NC(=S)NC2CCCCC2)cc1C (configuration not stated),24.8%
12,COC(=O)c1sccc1NC(=O)CSc1ccccc1NS(=O)(=O)c1cc(Cl)ccc1Cl,39%
13,O=S1(=O)Nc2c(ccc3cccnc23)-c2ccccc21,104% (active)
14,C=CC[n+]1c(-c2ccc(Cl)cc2Cl)csc1Nc1c(C)n(C)n(-c2ccccc2)c1=O,28.9%
15,CN(C)c1ccc(C(C(=O)NCc2ccccc2)N(Cc2ccco2)C(=O)c2snc(C(N)=O)c2N)cc1 (configuration not stated),11.8%
16,C=CCn1c(O)c(N=NC(=S)Nc2ccc(OC)c(Cl)c2)c2ccccc21,-34.6%
17,O=c1c(-c2ccc(Cl)cc2)coc2c(CN3CCCCC3)c(O)ccc12,37.4%
18,CC(C)c1ccc(S(=O)(=O)/N=C2\C=C(NS(=O)(=O)c3ccccc3)C(=O)c3ccccc32)cc1,103% (active)
19,COc1ccc(C(=O)Nc2ccc(-c3ccc(C)o3)cc2)cc1S(=O)(=O)N1CCOCC1,66.1% (active)
20,COc1ccc(Cl)cc1/C=C/c1ccc2cccc(O)c2n1,47.4%
21,COc1ccc(O)c(-c2[nH]ncc2C(=O)c2ccccc2)c1,9.4%
22,O=C(NCc1cccnc1)/C(=C/c1ccc(-c2ccc(Cl)cc2)o1)S(=O)(=O)c1ccccc1,85.2% (active)
23,Cc1sc2nc(C3CC3)nc(SCC(=O)N3CCc4ccccc4C3)c2c1C,-10.4%

row,SMILES,inhibition
1,Cc1ccc(/C=C2/SC(=S)N(CCCC(=O)Nc3ccc(O)cc3)C2=O)cc1,-26%
2,Nc1[nH]n2c(=O)cc(-c3ccccc3)nc2c1N=Nc1ccccc1,64.7% (active)
3,C(=N\c1ncnc2sccc12)/NOCc1ccccc1,28.6%
4,COc1ccc(C(=O)N/N=C/c2ccc(OC(=O)c3cccc4ccccc34)c([N+](=O)[O-])c2)cc1,41.6%
5,Cc1oc2c(c1C(=O)NCc1cccnc1)C(=O)c1ccccc1C2=O,97.7% (active)
6,N#Cc1ccc(NC(=O)Nc2ccc(Cl)cc2)cc1,22.5%
7,Cc1csc(SCC(=O)Nc2cccc3nsnc23)n1,100% (active)
8,COc1cc(-c2n[nH]c(=S)n2-c2ccc(C)cc2)cc(OC)c1OC,2.4%
9,COc1ccccc1NC(=O)C1CCCN(S(=O)(=O)c2ccc3c(c2)CC(C)N3C(C)=O)C1 (configuration not stated),47.2%
10,CCCc1cc(=O)n2[nH]cc(-c3ccc(Cl)cc3)c2n1,101% (active)
11,CCc1cc(C(=O)NC2CCCN(Cc3ccccc3F)C2)n(C)n1 (configuration not stated),57.5% (active)
12,Cc1cccc(NC(=O)C2CCN(S(=O)(=O)c3ccc4c(c3)NC(=O)CO4)CC2)c1,11.7%
13,COc1cccc(N(C(=O)CCl)C(C(=O)NCCc2ccccc2)c2cccs2)c1 (configuration not stated),81.5% (active)
14,CCCCCc1cc(O)c2c(C)cc(=O)oc2c1,71.7% (active)
15,Cc1cccc(-n2c(SC(C)C(=O)O)nc3sc4c(c3c2=O)CCCC4)c1 (configuration not stated),45.4%
16,Cc1cccc(/C=C(\c2nc3ccccc3[nH]2)S(=O)(=O)c2ccccc2)c1,82.2% (active)
17,Cc1ccc(C(=O)NC(C#N)=C(Cl)Cl)cc1,94.7% (active)
18,COc1cccc(C(=O)/C=C/c2ccc(OCC#N)c(OC)c2)c1,-58.9%
19,Cc1cnc(NC(=O)C2CC(=O)N(c3cccc(Cl)c3)C2)s1 (configuration not stated),92.4% (active)
20,COc1ccc(C)cc1NC(=O)c1ccccc1NS(=O)(=O)c1ccc(Cl)s1,87.9% (active)
21,CCOc1cc(C)c(Cl)cc1S(=O)(=O)n1nnc2ccccc21,63.8% (active)
22,O=C(Nc1ccc(S(=O)(=O)N2CCCCC2)cc1)c1ccc(CN2CCc3ccccc3C2)cc1,59% (active)
23,CCCCCCc1cc2cc(-c3nnc(-c4ccccc4OC)o3)c(=O)oc2cc1O,-7.1%
